# The supplement of paper PMC10338343
# ± gives the standard deviation.
# Test system: MILI (PIWIL2) piRISC loaded with L1MC piRNA (26 nt)
# Assay: pre-steady-state target cleavage rate (min^-1); guide: L1MC piRNA 5'p-UAACUAAAUACUAUGCAAGCUGUAGG; MIWI and MILI are mouse PIWI proteins and EfPiwi is from a freshwater sponge; tags in brackets are library labels; higher = faster piRNA-guided slicing of the target
# Settings: auxiliary factor: 500 nM mouse GTSF1
# Method in brief: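 In HEPES–potassium acetate buffer at 33 °C, […] transcribed, DNA-blocked target RNA library was mixed with 1 nM active affinity-purified piRISC carrying one synthetic guide, with or without 500 nM GTSF1 partner protein, for 0–8 or 0–960 min. Uncleaved targets were sequenced and normalised to depth and to weakly complementary targets; three trials were pooled and k3 was capped at 0.0001 min^-1. The pre-steady-state cleavage rate followed from a burst-and-steady-state fit.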
# 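Note: 1 nM active piRISC with 0.1 nM target library at 33 °C single turnover.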
row,Sequence,pre-steady-state target cleavage rate
1,UCCUGGAUGAGCUACCAUAGUAUUUAGUAA,0.1 ± 0.018
2,UCCUGGUACAGCUACGAUAGUAUUUAGUAA,0.183 ± 0.034
3,UCCUCCUACAGCUUGCAUACUAUAUAGUUA,0.0619 ± 0.015
4,UCCUGGAUGUCGAUGUCAUAGUAUUUAGUUA,0.0067 ± 0.0037
5,UCCUGGAACACCUUGCAUAGUAUUUACAAA,0.071 ± 0.02
6,UCCUGGAUGUCCUUGCAAACUAUUUAGUUA,0.00732 ± 0.0037
7,UCCUGGAUGUCCUUGCAAUAGUAUUUAGUUA,0.00466 ± 0.0043
8,UCCUCCUAGAGCUUGCAUAGUAUUUACUUA,0.146 ± 0.03
9,UCCUGGAUGUCCUUGCAUACUAUUUUGUUA,0.00525 ± 0.0044
10,UCCUGGAACAGCUUGGAUACUAUUUAGUUA,0.0744 ± 0.017
11,UCCUGGAUGUGCUUGCAUUGUAUUUAGAAA,0.0114 ± 0.0047
12,UCCUGGUACACGUUGCAUAGUAUUUAGAAA,0.0229 ± 0.011
13,UCCUGGAUGAGCUUGCAUAGAAAUUAGUUA,0.0228 ± 0.0075
14,UCCUGGAUGAGCUUGCAUAGUAUAUUAGUUA,0.158 ± 0.017
15,UCCUGCUACAGCUUGCAUAGUAUUUAUUA,0.0696 ± 0.017
16,UCCUGGAUGUCGAUCCAUAGUAUUUAGUUA,0.00686 ± 0.0039

row,Sequence,pre-steady-state target cleavage rate
1,UCCUGGUACAGCUUGCAUAGUAUUAACAAA,0.0231 ± 0.0084
2,UCCUGGAACAGCUUGCAUAGUAAAAUCAAA,0.0152 ± 0.008
3,UCCUGGAUGUCGAUGCAUAGUAUUUAGUGA,0.0843 ± 0.016
4,UCCUGGAACAGCAAGCAUAGUAUUUACAAA,0.148 ± 0.034
5,UCCUGGUACUCCUUGCAUAGUAUUUACAAA,0.0123 ± 0.006
6,UCCUGGAUCAGCUUGCAUAGAAUUUAGUAA,0.0373 ± 0.011
7,UCCUGGAACAGCAAGCAUAGUAUUUAGUAA,0.271 ± 0.025
8,UCCUGCUACAGCUUGCAAAGUAUUUACUUA,0.0653 ± 0.0078
9,UCCUGGAACAGCUUGGAUAGAAUUUAGUUA,0.0521 ± 0.013
10,UCCUGGAUGUCCUUGCAUAGUAUUAACUUA,0.0115 ± 0.0049
11,UCCUGGAUGUGCUUGCAUACUAUUUUGUUA,0.00854 ± 0.0058
12,UCCUCCUACAGCUUGGUAAGUAUUUAGAAA,0.0543 ± 0.013
13,UCCUGGAUGUCCUUGCAAAGUAUUUUGUUA,0.0119 ± 0.0056
14,UCCUGGAACAGCUAGCAUAGAAUUUAGUUA,0.0486 ± 0.0073
15,UCCUGGAUGACCUUCCAUAGUAUUUAGUUA,0.024 ± 0.0096
16,UCCUGGAUGAGCUUGCAUAGUAUUUUGAAA,0.0223 ± 0.0096

# Same assay, conditions: auxiliary factor: none (no GTSF1)
row,Sequence,pre-steady-state target cleavage rate
1,UCCUGGAUGUCGAAGCAUAGAAUUUAGUAA,< 0.0001
2,UCCUGGAUGUCGAAGCAGUAGUAUUUAGUUA,< 0.0001
3,UCCUGGAACAGCUUCGAUAGUAUUUACAAA,< 0.0001
4,UCCUGGAUGUCGAACCAUAGUAAAUAGUUA,< 0.0001
5,UCCUGGAUGUGCUUCCAUAGUAUUUAGAUA,< 0.0001
6,UCCUGGAUGUCGAACGAUUCAAUUUAGUUA,< 0.0001
7,UCCUGGUACAGCUUCGUUAGUAUUUAGAAA,< 0.0001
